Test results from PubChem BioAssay (NCI).
The panel holds about 83,000 compounds, 20% with a hit somewhere; the sample as a whole holds those more often.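 Percent growth is the endpoint: 0 to 100 indicates growth inhibition (40 means 60% inhibition), 0 means no net growth, and negative values indicate cell death.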 Values without a mark were called inactive. The source made the active and inactive calls. How the source made its calls: active means growth percent below 10; inactive means the rest.

What follows are molecules tested on SN12C renal (assay: NCI-60 one-dose screen, 48 h (100 = growth as untreated, 0 = no growth, -100 = all killed)). Conditions: 10 µM unless noted.

Structure (SMILES) | growth
C(=C\c1cn(-c2ccccc2)nc1-c1ccccc1)/c1nnc(-c2c[nH]c3ccccc23)o1 | 27.9%
Nc1c(C(=O)Nc2ccccn2)sc2nc3c(cc12)C(=O)CCC3 | 43.6%
C=C1C(=O)O[C@H]2[C@H]1CC/C(COC(=O)CCCCCCC(=O)OC/C1=C/CC[C@@]3(C)O[C@H]3[C@H]3OC(=O)C(=C)[C@@H]3CC1)=C\CC[C@@]1(C)O[C@@H]21 | 6.29% (active)
O=C(Nc1ccc2ncnc(Nc3ccc(F)c(Cl)c3)c2c1)c1ccccc1 | 71.2%
O=C(NC[C@H](O)CN1CCc2ccccc2C1)c1cc(NC2COC2)ncn1 | 95.5%

Each molecule was assayed on UO-31 renal in the same assay as above. Conditions: 10 µM unless noted.

Structure (SMILES) | growth
COC(=O)c1nc(-c2ccccc2)oc1S(=O)(=O)n1nc(-c2ccccc2)cc1N | 65.6%
COc1ccc(C(=O)c2cc(OC)c(C)c(OC)c2)cc1OC(=O)CCl | 49.9%
CC(=O)c1cnc(-c2ccccc2)nc1CBr | 44.7%
O=C1CC23OC4ON=C(Br)C4C2C(O)c2ccccc2N13 (centres undefined) | 63.4%
COc1ccc(C(=S)c2cc(OC)c(OC)c(OC)c2)cc1OC(=O)CCl | 45.5%
COc1ccc2oc(=O)cc(-c3c(C#N)c(N)n4nc(N)c(C#N)c4c3C#N)c2c1 | 94.4%
O=C(Nc1cc(Br)ccn1)c1cc2cc(Nc3nc(-c4ccccc4)nc4ccccc34)ccc2oc1=O | 75.4%
CC1CCCN(CCCCCOc2ccc3oc4ccc(Cl)cc4c(=O)c3c2)C1 (centres undefined) | 70.7%
COc1cc(C2=NNC(c3ccc(N(C)C)cc3)C2)cc(OC)c1OC (centres undefined) | 38.9%
